# 14-3-3 Bad inh: disrupts binding of bovine 14-3-3 zeta to phospho-Bad peptide; inhibition, % at 21.7 µM; P63103; AID 781; 220,000 compounds, 0.71% hits; TR-FRET 14-3-3zeta/Dy647-pBad peptide displacement, 1 h;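 active = inhibition above about 70%, limit read from the data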;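 note: 0% = full 14-3-3 plus peptide FRET controls and 100% = background without 14-3-3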
# Target sequence (P63103 whole entry, looked up): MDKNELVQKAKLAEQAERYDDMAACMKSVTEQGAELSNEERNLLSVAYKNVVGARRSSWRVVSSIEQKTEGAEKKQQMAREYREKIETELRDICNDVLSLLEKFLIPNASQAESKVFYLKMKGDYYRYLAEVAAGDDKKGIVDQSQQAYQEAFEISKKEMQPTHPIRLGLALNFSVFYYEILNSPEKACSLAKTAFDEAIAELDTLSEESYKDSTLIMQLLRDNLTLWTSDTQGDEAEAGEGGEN
# m-calpain inh: calpain II (pig) inhibition | purified calpain II, fluorogenic peptide substrate, 30 min | inhibition, % at 16 µM | 220,000 compounds, 0.37% hits | AID 1236;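 active = inhibition above about 50%, limit read from the data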
# ROMK primary: modulates human ROMK potassium channel activity; 130,000 compounds, 2% hits; AID 1918; B-score at 10 µM; Tet-inducible ROMK, thallium flux fluorescence; actives lie on both sides; P48048;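 active = signal ratio slope over the read window, or its plate-corrected B-score, at least 3 SD from the plate mean, either direction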;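 note: B-score of the F/F0 ratio slope over 7 to 12 s after thallium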
# zVAD death inh: L929 zVAD cell death inhibition; L929 zVAD necroptosis rescue, ATP luminescence, 24 h; with zVAD 60 µM; viability rescue, % at 10 µM; 220,000 compounds, 0.38% hits; AID 1377;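 active = activation, scaled between plate controls, above about 75%, limit read from the data; inactive = activation under that limit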;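 note: 0% = zVAD with DMSO and 100% = DMSO alone without zVAD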
# Efa HMGR inh: blocks class II HMG-CoA reductase of Enterococcus faecalis; 190,000 compounds, 0.41% hits; inhibition, % at 10 µM; purified E. faecalis HMGR, NADPH absorbance 340 nm kinetic; AID 1066;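 active = inhibition above a set limit, the median over all tested compounds plus 3 SD, cut at about 9.5% in these data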;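 note: enzyme runs in reverse so mevalonate oxidation gives rising NADPH absorbance; 0% = complete reaction with DMSO and 100% = background rate lacking mevalonate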
# TNF death inh: blocks TNF-alpha induced death of Jurkat FADD-/- cells; activation (protection from cell death), % at 10 µM; Jurkat FADD-/- TNF necroptosis rescue, ATP luminescence, 24 h; 0 = TNF only, 100 = no-TNF cells; 220,000 compounds, 0.068% hits;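 active = activation, meaning protection from cell death, of at least 50% relative to plate controls; inactive = activation below 50%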;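 note: necroptosis triggered by 40 ng/mL TNF-alpha added together with compound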
# zVAD necrop conf: confirmed blocker of zVAD induced death in L929 cells | shares compounds with zVAD death inh | L929 zVAD-induced necroptosis rescue, ATP luminescence, 24 h | activation (protection from necroptosis), % at 10 µM | 760 compounds, 16% hits;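 active = mean protection from necroptosis of at least 50% over duplicate tests; inactive = mean protection below 50%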;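 note: 0% = cells with zVAD alone and 100% = vehicle cells without zVAD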
# The depositor's hits bear a star; . = no result given; ! = repeats disagree. An excerpt weighted towards active compounds, which were near 3% of everything screened.
SMILES,14-3-3 Bad inh,m-calpain inh,ROMK primary,zVAD death inh,Efa HMGR inh,TNF death inh,zVAD necrop conf
O=C(O)c1ccc(/C=N/Nc2ccc(C(F)(F)F)cn2)cc1,-5.8,7.7,0.0105,87.7*,-2.8,57.6*,11.7
Cc1cc(C(=O)COC(=O)c2ccc(Br)o2)c(C)n1Cc1ccco1,0.1,11.0,-0.387,0.1,2.6,-2.4,.
COc1ccc(C2=NOC(C(=O)NCc3ccccn3)C2)cc1 (centres undefined),-5.7,-9.0,.,0.0,-7.4,0.5,.
COC(=O)C(NC(C)=O)(Nc1nc2c(C)cc(C)cc2s1)C(F)(F)F (centres undefined),56.9,-8.8,-0.0153,-0.5,-3.2,-5.9,.
Cc1cc(=O)oc2cc(OCC(=O)N3CCN(C(=O)c4ccco4)CC3)ccc12,2.5,-42.0,1.22,4.5,-4.4,0.7,.
CC1CCC/C=C/C(=O)c2c(O)cc(O)cc2CC(=O)O1 (centres undefined),-1.5,-27.0,.,83.9*,.,-25.8,32.5
CC(C)=CC(=O)Nc1nc2ccc([N+](=O)[O-])cc2s1,-11.7,-7.1,-0.249,77.4*,-5.6,-5.0,37.9
O=C(Nc1ccc(Cl)c(C(F)(F)F)c1)NC1CC2CCCC(C1)N2Cc1ccccc1 (centres undefined),-13.6,-53.0,.,76.3*,-3.4,-0.1,33.4
COc1ccc(C(=O)OCC(=O)NC(=O)NC(C)C)cc1OC,-5.3,23.3,-0.304,77.1*,-0.6,-0.1,1.5
Cc1cc(NC(=O)CSc2nnc(-c3ccncc3)n2-c2ccc(F)cc2)no1,-1.6,26.2,1.11,0.2,-2.7,0.7,.
Cn1c(=O)[nH]c(=O)c2c1nc(SCCN1CCOCC1)n2CCCc1ccccc1,-1.2,-31.2,.,-0.4,-3.1,-0.8,.
CCN1CCN(Cc2ccc(NC(=O)c3ccc(C)c(NC(=O)c4ccnnc4)c3)cc2C(F)(F)F)CC1,-5.5,-13.5,.,75.9*,.,4.9,55.9*
CN(/N=C/c1c[nH]c2ccccc12)c1cnn(-c2ccc(F)c(Cl)c2)c(=O)c1Cl,3.3,-239.8,-1.43,0.6,4.0,-0.4,.
c1ccc(-c2cnc(-c3cccnc3)o2)cc1,36.9,-304.5,.,78.9*,4.2,-13.6,47.3
O=S(=O)(Nc1cccc2ncccc12)c1cccs1,0.0,-8.7,.,79.3*,-3.2,5.0,39.8
O=C(Nc1ccc(-c2noc(COc3ccccc3Cl)n2)cc1)c1ccco1,11.7,-15.9,.,97.9*,-3.7,-2.5,36.0
Cc1cc(C(=O)COc2cccc(-n3cnnn3)c2)c(C)n1-c1ccccc1,-2.8,7.5,0.748,81.0*,-0.4,-6.8,35.7
Cc1c(Cl)cccc1NC(=O)Nc1cc(C(C)(C)C)nn1C,0.6,-2.3,.,81.4*,.,10.2,31.1
CCN1CCN(Cc2ccc(NC(=O)c3cc(NC(=O)c4cnn(-c5ccccc5)c4N)cc(OC)c3)cc2C(F)(F)F)CC1,-3.3,-44.4,.,80.0*,.,-26.4,80.8*
CC(C)Cn1c(N)c(C(=O)COC(=O)c2ccncc2)c(=O)n(C)c1=O,-11.4,-16.6,-0.503,0.2,0.7,-3.4,.
CC1=NN(c2ccccc2)C(=O)/C1=C\c1cc(C)n(-c2ccccc2)c1C,-1.9,-1.2,.,87.8*,2.4,2.8,2.3
Cc1cccc(OCCC(=O)Nc2ccc(S(=O)(=O)N3CCCC3)cc2)c1,-2.0,-25.1,-0.487,16.9,-1.7,-1.0,.
N#CCc1ccc(NC(=O)/C=C/c2ccc([N+](=O)[O-])o2)cc1,-12.9,-144.3,-0.634,84.6*,-1.6,-12.7,0.5
O=C(CN1C(=O)/C(=C/c2cccc(Br)c2)SC1=S)Nc1cccnc1,-2.1,-12.5,-2.56,0.6,2.9,2.3,.
Fc1ccc(-c2cnn3c(-c4ccncc4)ccnc23)cc1,-12.3,-4.3,0.555,20.6,-2.0,-5.2,.
Cc1cccc(NC(=O)CN2CCC(NC(=O)C3CCCCC3)CC2)c1C,5.9,-6.2,.,1.4,-9.9,2.6,.
CCC(=O)Nc1ccc(C(=O)CSc2nc3ccc(C)cc3[nH]2)cc1,-3.5,-70.5,.,75.6*,2.7,2.6,38.9
Cc1ccc(NC(=O)c2noc3c2CCCCC3)cc1,-4.0,-2.8,.,81.9*,1.3,1.7,2.0
O=C(O)C1CC=CCC1C(=O)NNc1ccccc1 (centres undefined),-11.3,-16.1,0.724,-0.5,-2.3,-0.4,.
CSc1ccc(-c2nc(CSCC(=O)N3CCOCC3)c(C)o2)cc1,0.2,-16.9,.,1.7,-1.5,-4.8,.
